Pol kappa inh: DNA polymerase kappa (human) inhibition. Q9UBT6. purified Pol kappa, fluorescent DNA synthesis assay, 10 min. Potency, µM (doses to about 107 µM), without a hit: at the highest dose activity, negative = inhibition, actives largely listed as inhibitors. actives 0.53% (n = 400,000); further: potency means the concentration at half of the fitted maximal effect; on the % scale 0 is the no-effect control and ±100 the full control effect
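10 nM Pol kappa preincubated 15 min at room temperature with compounds, then reaction started with substrate at 50 nM final. Fluorescence read kinetically at 0 and 10 min; buffer-only wells served as negative control.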
POLI inh: inhibitors of human DNA polymerase iota; Pol iota fluorescent replication assay, 10 min; Potency, µM (titrated, usually from 115 µM), without a hit: at the top dose activity, negative = inhibition, hits mostly inhibitors; actives 1% (n = 390,000); further: potency means the concentration at half of the fitted maximal effect
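Pol iota at 10 nM preincubated 15 min with compounds at room temperature; reaction started with fluorescent substrate, 50 nM final. Fluorescence read kinetically at 0 and 10 min; buffer-only wells as negative control.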
POLB inh: inhibitors of human DNA polymerase beta; Pol beta primer extension/strand displacement, fluorescence kinetic; AID 485314; Potency, µM (highest dose often 114 µM), for the others: at the top dose activity change, negative = inhibition, hits mostly inhibitors; P06746; actives 1.3% (n = 340,000); further: potency means the concentration at half of the fitted maximal effect; on the % scale 0 is the no-effect control and ±100 the full control effect
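10 nM enzyme + cpd, 15 min RT; start with substrate 50 nM final; read 0 min and after 10 min RT. Corrected, normalized data; 4-parameter Hill curve fit.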
Pol eta inh: blocks human DNA polymerase eta activity. Q9Y253. recombinant Pol eta, fluorescent DNA replication assay. Potency, µM (highest dose often 114 µM), without a hit: at the highest dose activity change, negative = inhibition, actives largely listed as inhibitors. actives 1.2% (n = 390,000). AID 588591; further: potency means the concentration at half of the fitted maximal effect; on the % scale 0 is the no-effect control and ±100 the full control effect
Target sequence (Q9Y253 whole entry, looked up): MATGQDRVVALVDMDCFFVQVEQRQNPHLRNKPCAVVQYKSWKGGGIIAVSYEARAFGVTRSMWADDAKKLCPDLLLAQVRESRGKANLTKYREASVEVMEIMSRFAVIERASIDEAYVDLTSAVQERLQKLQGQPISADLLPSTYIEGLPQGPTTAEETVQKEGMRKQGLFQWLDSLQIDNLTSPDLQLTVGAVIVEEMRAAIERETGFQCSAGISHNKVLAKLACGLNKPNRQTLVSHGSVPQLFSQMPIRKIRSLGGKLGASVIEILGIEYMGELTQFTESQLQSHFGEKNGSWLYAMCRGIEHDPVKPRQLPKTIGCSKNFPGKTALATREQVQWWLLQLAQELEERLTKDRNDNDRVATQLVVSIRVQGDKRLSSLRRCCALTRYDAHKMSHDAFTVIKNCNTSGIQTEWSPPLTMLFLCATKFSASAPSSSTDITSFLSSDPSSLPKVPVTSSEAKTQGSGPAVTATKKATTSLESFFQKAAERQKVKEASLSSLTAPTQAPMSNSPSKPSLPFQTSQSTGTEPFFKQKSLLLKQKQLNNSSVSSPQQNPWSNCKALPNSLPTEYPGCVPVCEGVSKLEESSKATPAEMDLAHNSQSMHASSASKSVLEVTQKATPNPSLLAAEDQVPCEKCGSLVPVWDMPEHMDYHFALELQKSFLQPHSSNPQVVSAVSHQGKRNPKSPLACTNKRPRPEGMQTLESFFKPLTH
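Pol eta (10 nM) was preincubated with compounds for 15 min at room temperature, after which fluorescent replication substrate (50 nM final) was added to start the reaction. Fluorescence was read kinetically at 0 and 10 min.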
12-LOX inh: inhibitors of human 12S-lipoxygenase ALOX12; P18054; purified 12hLO, xylenol orange hydroperoxide absorbance; Potency, µM (top dose mostly 108 µM), without a hit: at the top dose activity change, negative = inhibition, most hits filed as inhibitors; actives 1.1% (n = 580,000); AID 1671190; further: potency means the concentration at half of the fitted maximal effect; on the % scale 0 is the no-effect control and ±100 the full control effect
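Hydroperoxide product was detected by ferrous iron/xylenol orange as the 573 to 405 nm absorbance ratio. Arachidonic acid at 40 uM (final) was turned over for 30 min at room temperature by 150 nM human 12hLO, pH 7.0 Hepes buffer, after 15 min compound preincubation.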
PI5P4Ka inh: PI5P4K alpha (human) kinase inhibition; P48426; PI5P4Kalpha enzyme, ADP-Glo luminescence, 60 min; hits give low values; max response, %; actives 1.2% (n = 330,000); AID 652105; active means max response of -50% or lower; inconclusive means between -30% and -50%; inactive means -30% or higher; further: value at the top dose of about 77 µM; on the % scale 0 is the no-effect control and ±100 the full control effect
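qHTS, 1536-well: enzyme/substrate mix, compound by pin tool, 5 microM ATP final; RT 60 min; ADP-Glo reagents 1 (45 min) then 2 (30 min); luminescence.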
Numbers without * were called inactive; [ ] = remark or other dose. Rows were chosen to be rich in hits. Some 2.9% of all compounds tested hit in one or more screens of this group. Unless noted, the call rests on the fitted dose curve; in most records, active means well fitted inhibition curve with a large enough effect; inconclusive means small, poorly fitted or top-dose-only effect, or another doubt; inactive means no such curve, though single readings can be large or run the other way.

Results for CC(=O)c1sc(Nc2nc3cc4c(cc3s2)OCO4)nc1C ?
Pol kappa inh: -6%; POLI inh: 106%; POLB inh: inconclusive; Pol eta inh: -1%; 12-LOX inh: 0%; PI5P4Ka inh: -18

How did COc1cccc(CNC(=O)CN(C(=O)C2=C(C)OCCS2)c2ccc(Cl)cc2)c1OC do in these assays?
12-LOX inh: -10%

How did CCCCN1C(=O)C(=O)N(CC(=O)Nc2sc(CC)cc2C(=O)OCC)C1=O do in these assays?
Pol kappa inh: -6%; POLI inh: 79µM*; Pol eta inh: 1%; 12-LOX inh: -10%; PI5P4Ka inh: 6

What do the screens show for `Cc1ccccc1C(=O)OCC(=O)NCc1ccco1`?
Pol kappa inh: -32%; POLI inh: 50µM*; Pol eta inh: inconclusive; 12-LOX inh: inconclusive; PI5P4Ka inh: inconclusive

What do the screens show for `O=C(C1CC1)N1CCC2(CC1)NC(=O)N(c1cccc(Cl)c1)N2`?
12-LOX inh: 1.4µM*

What do the screens show for `CCc1cccc2c(C(=O)CN3C(=O)NC(C)(c4ccc5c(c4)OCCO5)C3=O)c[nH]c12` (centres undefined)?
12-LOX inh: -15%

What do the screens show for `Cc1ccsc1CNC(=O)Cc1ccc(Cl)c(Cl)c1`?
12-LOX inh: -26%

What do the screens show for `Cc1nc(-c2ccccc2)sc1C(=O)O`?
Pol kappa inh: -3%; POLI inh: 6%; POLB inh: 1%; Pol eta inh: 0%; 12-LOX inh: -4%; PI5P4Ka inh: inconclusive

What do the screens show for `N#CC1=C2SCN(Cc3ccccc3)CN2C(=O)CC1c1ccc2c(c1)OCO2` (centres undefined)?
Pol kappa inh: -5%; POLI inh: -6%; POLB inh: 45µM*; Pol eta inh: -3%; 12-LOX inh: 40µM*; PI5P4Ka inh: -58*

Results for CCCSc1nc2c(c(=O)[nH]c(=O)n2C)n1CCOC ?
12-LOX inh: -14%

How did Cc1ccc(CC(=O)Nc2ccc(F)c([N+](=O)[O-])c2)cc1C do in these assays?
Pol kappa inh: -4%; POLI inh: 12%; POLB inh: -20%; Pol eta inh: -24%; 12-LOX inh: 3%; PI5P4Ka inh: 2

Results for CC(C)c1ccc(S(=O)(=O)/N=C2/C=CC(=O)c3ccccc32)cc1 ?
POLB inh: 2%

Results for O=c1cc(-c2ccc(F)cc2)[nH][nH]1 ?
Pol kappa inh: -1%; POLI inh: 1.8µM*; POLB inh: 2%; Pol eta inh: -19%; 12-LOX inh: 28%; PI5P4Ka inh: -1

How did CCCCC/C=N\Nc1nc(C)nc(N)n1 do in these assays?
12-LOX inh: -1%

Results for Cc1ccc(-c2c3c([nH]c(=S)c2C#N)CCCC3)o1 ?
Pol kappa inh: -28%; POLI inh: inconclusive; POLB inh: inconclusive; Pol eta inh: inconclusive; 12-LOX inh: inconclusive

Results for C[n+]1c2n(c3ccccc31)N=C(c1ccc(Br)cc1)CS2 ?
Pol kappa inh: -7%; POLI inh: 25µM*; POLB inh: 1%; Pol eta inh: -9%; 12-LOX inh: inconclusive

Results for Nc1nc2ncc(C(=O)c3cc(F)ccc3O)cc2s1 ?
Pol kappa inh: -1%; POLI inh: 16%; POLB inh: 25%; Pol eta inh: -17%; 12-LOX inh: 0%; PI5P4Ka inh: -25

What do the screens show for `O=C(COc1ccc([N+](=O)[O-])cc1)NNC(=S)NC(=O)c1ccc(Br)cc1`?
Pol kappa inh: -2%; POLI inh: 99%; POLB inh: 39%; Pol eta inh: 11%; 12-LOX inh: 40µM*; PI5P4Ka inh: inconclusive

Results for O=C(/C(=C/c1ccccc1F)c1nc2ccccc2o1)c1ccccc1 ?
12-LOX inh: 7%

Results for O=C(c1cccc(Cl)c1)N1CCC2(CC1)CCN(Cc1cccs1)c1ccccc1O2 ?
12-LOX inh: 28%

How did COc1ccc(Cl)cc1Nc1ccc2cc(S(=O)(=O)N3CCCCC3)ccc2n1 do in these assays?
Pol kappa inh: -15%; POLI inh: 54%; POLB inh: 1%; Pol eta inh: -18%; 12-LOX inh: 50µM*

Results for O=S(=O)(NCc1ccccc1Cn1cccn1)c1ccccc1C(F)(F)F ?
12-LOX inh: 4%

Screens as filed in PubChem.
